Experiment [1] addresses Lysosomal acid glucosylceramidase (Homo sapiens) (UniProt P04062). The experiment in a line: Glucocerebrosidase-p2 (AID 348; in the data active = potency below about 10 µM; note: potency is the fitted concentration of half-maximal effect). The conditions noted are these: purified GBA, blue fluorogenic substrate, 40 min. A digest of the protocol: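 Compounds titrated from 0.6 nM upwards against 0.2 nM enzyme in pH 5.9 citric acid/KH2PO4, taurocholate, tween-20; blue fluorogenic substrate 80 uM, 40 min room temperature, stopped and read Ex 365/Em 440 for AC50.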

Experiment [2] in a line: AP1 Signaling Pathway (AID 357). Note: % is set by controls: 0 for no effect and ±100 for the full control effect. The following applies: ME-180 AP-1-bla reporter, EGF-induced, beta-lactamase ratio, 5 h; at 7.69 µM (top of the series) unless noted. A digest of the protocol: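 Cells are seeded overnight, exposed to compound titrations and an EC50 level of EGF for 5 hours at 37 °C, then loaded with CCF4 dye for 2.5 hours. Beta-lactamase activity under the AP-1 element is read as a blue/green ratio.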

Experiment [3] in a line: NFAT Signaling Pathway (AID 444).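 Note: carbachol stimulus at about its EC50 of 1 µM final; % is set by controls: 0 for no effect and ±100 for the full control effect.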 The following applies: Jurkat NFAT-bla M1, carbachol, beta-lactamase ratio, 5 h; at 7.69 µM (top of the series) unless noted. A digest of the protocol:
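Read-out: CCF4 FRET ratio (460 nm/530 nm) after 1 h RT dye loading, used for %activity and AC50 from titration series. Cells: Jurkat NFAT-β-lactamase/M1 line, treated with compound plus 1 uM carbachol for 5 h, 37 °C.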

Experiment [4] is described as follows: Stat Signaling Pathway (AID 446).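 Note: ME-180 cervical cancer cells given 40 pM IL-6 alongside compound; SIE-controlled beta-lactamase reporter measured as 460/530 nm FRET emission ratio; % is set by controls: 0 for no effect and ±100 for the full control effect.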 The following applies: ME-180 SIE beta-lactamase reporter, IL-6 stimulated, 5 h; at 7.69 µM (top of the series) unless noted. A digest of the protocol: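 ME-180 cells carrying a SIE-driven beta-lactamase reporter are stimulated with 40 pM IL-6 for 5 h at 37C in the presence of compound. The 460/530 nm FRET substrate ratio is read after 2.5 h at RT. Data are normalised to 300 pM IL-6 and to 125 nM JAK inhibitor controls.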

The target in experiment [5] is Glucocorticoid receptor (Homo sapiens) (UniProt P04150). The experiment in a line: GR-GFP Redistribution (AID 450;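 active = compounds whose dose series gives a full or clear partial fitted curve of increased nuclear translocation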; note: potency is the fitted concentration of half-maximal effect). The conditions noted are these: U2OS GR-GFP nuclear translocation, laser cytometry, 2 h.
Glucocorticoid receptor (Homo sapiens), sequence (P04150 whole entry, looked up, the tested form may be a part): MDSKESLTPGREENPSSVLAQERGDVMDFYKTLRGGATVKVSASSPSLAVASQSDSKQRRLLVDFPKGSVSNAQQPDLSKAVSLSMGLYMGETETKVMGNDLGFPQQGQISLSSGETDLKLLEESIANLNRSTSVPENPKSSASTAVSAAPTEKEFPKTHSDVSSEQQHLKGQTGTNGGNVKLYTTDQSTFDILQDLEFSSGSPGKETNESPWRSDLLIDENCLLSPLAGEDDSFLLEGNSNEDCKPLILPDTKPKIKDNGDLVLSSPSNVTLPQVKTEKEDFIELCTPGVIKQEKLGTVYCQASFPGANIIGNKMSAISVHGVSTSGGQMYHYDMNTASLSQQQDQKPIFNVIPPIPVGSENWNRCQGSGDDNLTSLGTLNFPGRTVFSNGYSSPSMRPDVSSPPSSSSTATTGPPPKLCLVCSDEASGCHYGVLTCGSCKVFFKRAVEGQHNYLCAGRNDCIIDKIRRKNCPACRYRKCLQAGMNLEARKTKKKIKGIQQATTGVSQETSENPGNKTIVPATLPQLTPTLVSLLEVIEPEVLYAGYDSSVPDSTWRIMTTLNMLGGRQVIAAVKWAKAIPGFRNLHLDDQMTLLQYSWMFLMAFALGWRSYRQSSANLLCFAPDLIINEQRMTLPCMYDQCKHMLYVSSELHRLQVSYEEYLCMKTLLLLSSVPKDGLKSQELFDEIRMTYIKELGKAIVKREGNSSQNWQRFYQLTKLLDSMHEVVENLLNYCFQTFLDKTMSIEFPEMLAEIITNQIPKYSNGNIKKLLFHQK
Experiment [6] shares this target. The experiment in a line: GR-EFC Redistribution (AID 451; calls by dose curve; note: potency is the fitted concentration of half-maximal effect). The following applies: CHO-K1 GR-EFC translocation, beta-gal luminescence, 2 h. A digest of the protocol: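 Translocation of GR-ED fusion to nuclear EA restores b-gal, read by luminescence after 1 h room-temperature detection. Engineered CHO-K1 biosensor cells, 1,000/well, exposed 2 h at 37 C to titrations up to 46 uM final.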

In experiment [7] the target is Mitogen-activated protein kinase 10 (Mus musculus) (UniProt Q61831). The experiment in a line: JNK3 AlphaScreen Assay (AID 530).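 Note: kinase came from lysate of stimulated human HepG2 cells; signal reports phosphorylation of biotinylated GST-cJun 1-79 at Ser73 with 10 µM ATP; % is set by controls: 0 for no effect and ±100 for the full control effect.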 The conditions noted are these: JNK3 lysate, c-Jun phosphorylation; series mostly up to 57.1 µM. A digest of the protocol: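 Compound titrations were preincubated 15 minutes at room temperature with substrate, antibody and pre-activated JNK3-containing HepG2 lysate. Reactions were started with 10 uM ATP and stopped with EDTA-containing bead buffer for AlphaScreen detection.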
In general terms: Alpha assays give light when donor and acceptor beads are brought close together.

The target in experiment [8] is 3',5'-cyclic-AMP phosphodiesterase 4B (Homo sapiens) (UniProt Q07343). The experiment in a line: qHTS Assay for Inhibitors of PDE-IV (AID 607; active = well fitted activation curve with a large enough effect in the main read-out, with a control signal flat, not every such curve was filed as active; note: % of control where 0% means no effect). The conditions noted are these: HEK293 ACTOne CNG channel cells, membrane potential fluorescence; series mostly up to 22.9 µM. In short, it runs like this: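 HEK293 ACTOne cells with CNG channel (1000/well), endogenous PDE4; membrane potential dye, compounds up to 22.9 uM final. Fluorescence Ex 535/Em 590; RO 20-1724 (100 uM final) as reference.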
3',5'-cyclic-AMP phosphodiesterase 4B (Homo sapiens), sequence (Q07343 whole entry, looked up): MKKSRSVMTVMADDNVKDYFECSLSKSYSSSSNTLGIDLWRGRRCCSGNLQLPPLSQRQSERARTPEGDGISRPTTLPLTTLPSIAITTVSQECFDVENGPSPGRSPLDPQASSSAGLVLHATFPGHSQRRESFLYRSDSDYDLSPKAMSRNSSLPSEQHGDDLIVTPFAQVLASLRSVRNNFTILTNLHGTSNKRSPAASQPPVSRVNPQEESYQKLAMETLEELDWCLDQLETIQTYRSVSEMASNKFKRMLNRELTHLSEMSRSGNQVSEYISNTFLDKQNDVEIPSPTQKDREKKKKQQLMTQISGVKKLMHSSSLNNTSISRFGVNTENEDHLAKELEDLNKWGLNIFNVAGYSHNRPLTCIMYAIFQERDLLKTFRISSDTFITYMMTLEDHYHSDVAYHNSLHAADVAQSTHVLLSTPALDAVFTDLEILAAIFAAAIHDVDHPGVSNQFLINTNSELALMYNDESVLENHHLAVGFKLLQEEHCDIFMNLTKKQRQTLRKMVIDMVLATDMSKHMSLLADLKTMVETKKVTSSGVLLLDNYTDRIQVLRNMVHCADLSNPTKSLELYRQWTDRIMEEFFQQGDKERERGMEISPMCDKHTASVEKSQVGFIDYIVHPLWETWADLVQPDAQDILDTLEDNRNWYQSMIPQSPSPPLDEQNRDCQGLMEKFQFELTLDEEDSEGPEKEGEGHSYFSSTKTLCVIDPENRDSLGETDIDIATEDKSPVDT
(In general: qHTS replaces the single test concentration by a dilution series.)

Experiment [9] in a line: qHTS Assay for Identification of Small Molecule Agonists for Hypoxia Response Element Signaling Pathway (AID 914; active = well fitted activation curve with a large enough effect in the signal ratio, with a control signal flat, not every such curve was filed as active; the % refers to the signal ratio; note: potency is the fitted concentration of half-maximal effect). The conditions noted are these: ME-180 (cervical carcinoma) HRE-bla reporter, beta-lactamase ratio, CoCl2, 17 h; activation: stronger effect = higher value. A digest of the protocol: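 Cells were plated overnight, pin-dosed with compound in a titration series, co-stimulated with EC50 CoCl2 and incubated 17 hours at 37 degrees Celsius. CCF4 substrate was then loaded, and AC50 values came from the 460nm/530nm ratio.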

Experiment [10] is described as follows: qHTS Assay for Lipid Storage Modulators (AID 1519; calls by dose curve). The following applies: Drosophila S3 cells, BODIPY lipid droplet/cell ratio, laser cytometry, cells loaded with oleic acid; for activity change, negative = inhibition: at 57.5 µM (top of the series). A digest of the protocol:
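Cells seeded at 5,000 per well were treated with compounds over a concentration series and loaded with oleic acid (400 uM, as added). Lipid droplet fluorescence (488 nm excitation, 500-530 nm channel) was read by laser-scanning cytometry and normalized to 20 uM Triacsin C.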

Experiment [11] is described as follows: Primary qHTS for small molecule stabilizers of the endoplasmic reticulum resident proteome: Secreted ER Calcium Modulated Protein (SERCaMP) assay (AID 1508630; active = well fitted curve in the direction sought with a large enough effect; an effect the other way counts as inactive or inconclusive; note: % is set by controls: 0 for no effect and ±100 for the full control effect). The conditions noted are these: SH-SY5Y GLuc-SERCaMP (Gaussia luciferase released on ER calcium loss) secretion, thapsigargin, luminescence; series mostly up to 38.4 µM. In short, it runs like this: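 GLuc-SERCaMP-expressing SH-SY5Y cells, pretreated 16 h with compound, are challenged with thapsigargin to empty ER calcium stores; after 4 h, coelenterazine is added directly to the medium and luminescence is imaged.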

The target of experiment [12] is Cytochrome P450 3A4 (Homo sapiens) (UniProt P08684). The experiment in a line: qHTS Assay for Inhibitors and Substrates of Cytochrome P450 3A4 (AID 884; active = well fitted curve in the direction sought with a large enough effect; an effect the other way counts as inactive or inconclusive; note: potency is the fitted concentration of half-maximal effect; nearly all actives have a fitted effect of over 50% in size). The conditions noted are these: recombinant CYP3A4, Luciferin-PPXE luminescence; series mostly up to 57.1 µM. A digest of the protocol: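 20 nM human CYP3A4 with 25 uM Luciferin-PPXE (at KM) in 200 mM KPO4, preincubated 10 min with compound; NADPH regeneration started a 60 min RT reaction. Luciferin detected by luminescence, normalized to 57 uM ketoconazole as full inhibition.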
Cytochrome P450 3A4 (Homo sapiens), sequence (P08684 whole entry, looked up): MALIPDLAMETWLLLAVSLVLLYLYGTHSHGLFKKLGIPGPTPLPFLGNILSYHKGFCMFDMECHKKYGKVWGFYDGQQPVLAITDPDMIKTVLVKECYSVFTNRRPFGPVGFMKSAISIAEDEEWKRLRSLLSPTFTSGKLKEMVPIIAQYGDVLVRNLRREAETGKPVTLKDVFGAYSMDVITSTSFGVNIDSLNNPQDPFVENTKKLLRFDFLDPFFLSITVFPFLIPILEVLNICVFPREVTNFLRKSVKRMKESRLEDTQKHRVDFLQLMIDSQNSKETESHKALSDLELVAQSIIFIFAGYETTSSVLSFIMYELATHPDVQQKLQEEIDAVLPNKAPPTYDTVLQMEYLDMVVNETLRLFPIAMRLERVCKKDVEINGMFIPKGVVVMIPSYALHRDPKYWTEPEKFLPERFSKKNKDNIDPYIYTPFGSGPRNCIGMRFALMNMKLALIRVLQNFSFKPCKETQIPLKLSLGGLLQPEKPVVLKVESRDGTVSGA

Experiment [13] has the same target. The experiment in a line: qHTS Assay for Activators of Cytochrome P450 3A4 (AID 885; active = well fitted curve in the direction sought with a large enough effect; an effect the other way counts as inactive or inconclusive; note: nearly all actives have a fitted effect of over 65% in size). The following applies: recombinant CYP3A4, Luciferin-PPXE luminescence, 60 min; series mostly up to 57.1 µM. In short, it runs like this:
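Human CYP3A4 (20 nM) with Luciferin-PPXE at 25 uM (its KM) in 200 mM KPO4; 10 min compound preincubation, then NADPH regeneration and 60 min reaction at RT. Luciferin read by luminescence; normalized to 57 uM ketoconazole full inhibition.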

Experiment [14] in a line: Confirmation and Secondary Assay for Modulators of Hemoglobin Beta Chain Splicing at IVS2 654 locus (AID 910; active = well fitted curve in the direction sought with a large enough effect; an effect the other way counts as inactive or inconclusive;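 note: HeLa cells stably carrying EGFP split by mutant beta-globin IVS2-654 intron; per-well total GFP intensity by laser scanning cytometry after 2-day treatment; % of control where 0% means no effect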). The conditions noted are these: HeLa EGFP-654 splicing reporter, GFP fluorescence, 48 h; series mostly up to 38.3 µM. A digest of the protocol: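 Readout: per-well total peak green fluorescence (488 nm ex, 500–520 nm em) from objects 5–250 µm, reflecting correct splicing of an EGFP-654 reporter. Compounds were applied for 2 days at 37 °C to overnight-plated HeLa EGFP-654 cells; controls were DMSO and 500 nM IVS2-654 PNA.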

Experiment [15] can be described thus: Confirmation and Secondary Assay for Modulators of Hemoglobin Beta Chain Splicing at IVS2 705 locus (AID 930; active = well fitted curve in the direction sought with a large enough effect; an effect the other way counts as inactive or inconclusive;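 note: HeLa cells stably expressing the EGFP-705 splicing reporter; GFP fluorescence per well restored by corrected splicing of the IVS2-705 intron in EGFP; % of control where 0% means no effect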). The conditions noted are these: HeLa EGFP-705 splicing reporter, GFP fluorescence, 48 h; series mostly up to 38.3 µM. A digest of the protocol:
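Splice-correction reporter: EGFP cDNA split by beta-globin intron 2 bearing the 705 mutation, stably in HeLa. Compound incubation 2 days, 37C; fluorescent objects 5-250 µm summed per well.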

Experiment [16] concerns the target Ubiquitin carboxyl-terminal hydrolase 1 (Homo sapiens) (UniProt O94782). The experiment in a line: Inhibitors of USP1/UAF1: Pilot qHTS (AID 504865; active = well fitted curve in the direction sought with a large enough effect; an effect the other way counts as inactive or inconclusive;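 note: rhodamine fluorescence freed from ubiquitin-rhodamine substrate followed over time; top concentration of the series differs between compounds; % is set by controls: 0 for no effect and ±100 for the full control effect; nearly all actives have a fitted effect of over 35% in size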). The following applies: purified USP1/UAF1, Ub-rhodamine cleavage fluorescence; series mostly up to 54.9 µM. In short, it runs like this: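 USP1/UAF1 complex (1nM) preincubated with compound 15 min at room temperature, then Ub-Rho substrate (150nM final) added. Fluorescence read kinetically at 480/540 nm, 6 reads every 60 seconds. Buffer: 50mM HEPES pH 7.8, 0.5mM EDTA, 0.1 mg/ml BSA, 1mM TCEP, 0.01% Tween-20.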

[17] abbreviates: measured here: cell count channel max response.
[18] abbreviates: measured here: lipid channel max response.

Each structure is given as a SMILES string. Inconclusive results are not listed. Calls of active or inactive are those of the source. Unless noted, calls come from the whole dose curve; as a rule, active = well fitted curve in either direction with a large enough effect (not every such curve was filed as active); inconclusive = small, poorly fitted or top-dose-only effect, or another doubt; inactive = flat fitted curve, though single readings scatter.

Lysosomal acid glucosylceramidase (Homo sapiens), sequence (P04062 whole entry, looked up): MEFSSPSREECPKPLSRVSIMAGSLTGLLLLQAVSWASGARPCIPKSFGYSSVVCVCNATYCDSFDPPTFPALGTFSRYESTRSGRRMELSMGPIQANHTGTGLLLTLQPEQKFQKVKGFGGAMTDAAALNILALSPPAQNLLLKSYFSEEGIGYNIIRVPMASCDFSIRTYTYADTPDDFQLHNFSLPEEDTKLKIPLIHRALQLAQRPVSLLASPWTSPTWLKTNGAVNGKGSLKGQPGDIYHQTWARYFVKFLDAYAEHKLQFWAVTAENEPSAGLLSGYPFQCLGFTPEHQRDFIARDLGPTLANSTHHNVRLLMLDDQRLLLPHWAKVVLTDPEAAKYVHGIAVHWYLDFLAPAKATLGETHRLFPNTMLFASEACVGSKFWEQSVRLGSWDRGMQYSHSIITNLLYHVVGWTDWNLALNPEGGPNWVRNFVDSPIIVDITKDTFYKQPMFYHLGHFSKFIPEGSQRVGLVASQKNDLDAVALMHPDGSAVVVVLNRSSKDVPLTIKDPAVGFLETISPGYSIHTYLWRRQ
Ubiquitin carboxyl-terminal hydrolase 1 (Homo sapiens), sequence (O94782 whole entry, looked up): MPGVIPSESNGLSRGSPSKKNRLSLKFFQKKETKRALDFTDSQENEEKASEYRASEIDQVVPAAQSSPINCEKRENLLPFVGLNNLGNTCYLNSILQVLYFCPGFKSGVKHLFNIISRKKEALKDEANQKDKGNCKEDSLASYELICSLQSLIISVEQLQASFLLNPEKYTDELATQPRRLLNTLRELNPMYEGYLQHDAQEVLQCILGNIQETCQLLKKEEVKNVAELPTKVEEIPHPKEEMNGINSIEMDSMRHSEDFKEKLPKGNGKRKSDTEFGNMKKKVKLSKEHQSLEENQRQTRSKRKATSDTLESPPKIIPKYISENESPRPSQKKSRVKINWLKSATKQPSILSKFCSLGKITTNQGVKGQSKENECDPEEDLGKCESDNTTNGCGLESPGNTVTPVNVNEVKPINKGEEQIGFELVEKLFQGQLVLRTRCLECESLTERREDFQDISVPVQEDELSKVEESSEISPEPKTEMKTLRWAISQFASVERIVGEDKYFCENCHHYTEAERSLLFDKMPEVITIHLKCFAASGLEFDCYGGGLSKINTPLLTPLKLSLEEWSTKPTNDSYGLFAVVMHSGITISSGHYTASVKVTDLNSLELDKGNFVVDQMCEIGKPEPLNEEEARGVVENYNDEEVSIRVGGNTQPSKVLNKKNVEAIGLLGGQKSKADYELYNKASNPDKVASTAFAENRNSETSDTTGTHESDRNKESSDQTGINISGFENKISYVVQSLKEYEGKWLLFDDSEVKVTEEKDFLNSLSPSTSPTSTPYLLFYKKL

As for `COc1ccc(-c2nc3cnc(Oc4ccccc4)nc3n(Cc3cccs3)c2=O)cc1`, the Potency was > 11.4 µM (inactive) in experiment [1], > 9.22 µM (inactive) in [5], > 46 µM (inactive) in [6] and 2.51 µM (active) in experiment [9]. Besides, the figures for the activity change, negative = inhibition in experiment [2], in [3] and in experiment [10] were 0.136% (inactive), -1.73% (inactive) and -0.637% (inactive), respectively. Besides, the activity, negative = inhibition in experiment [4] was 16.1% (inactive). Moreover, the Potency entry in experiment [7] and in experiment [8] was “inactive” throughout. Also, the max response amounted to 27.6% in experiment [10] (setting [17]) and 28.4% in experiment [10] (setting [18]). In [11], the result was inactive.

For `COc1ncc2nc(-c3cn(C)c4ccccc34)c(=O)n(Cc3ccc(F)cc3)c2n1`, the Potency in experiment [1] was > 11.4 µM (inactive); in experiment [5], > 9.22 µM (inactive); in [6] it was > 46 µM (inactive); in experiment [12], 6.31 µM (active). For the same compound, the results for the activity change, negative = inhibition in [2], in experiment [3] and in [10] were 10.6% (inactive), -4.65% (inactive) and 3.02% (inactive), respectively. Besides, the activity, negative = inhibition in experiment [4] is 20.2% (inactive). Further, the Potency entry in experiment [7], in experiment [8] and in experiment [13] was “inactive” each time. The max response in [10] (setting [17]) is 18.8%; in [10] (setting [18]) it was 23.9%. Besides, in [11], the outcome was inactive.

`Cc1cnc(CNc2ccnc(-c3ccc(C(=O)N(C)C)cc3)n2)cn1`: the Potency in experiment [1] was > 11.4 µM (inactive); in [5], > 46 µM (inactive); in [6] it was > 46 µM (inactive). Moreover, the activity change, negative = inhibition is 9.07% (inactive) in experiment [2], 1.49% (inactive) in experiment [3] and 9.3% (inactive) in experiment [10]. Moreover, the activity, negative = inhibition in experiment [4] is 0.405% (inactive). The Potency entry in experiment [7], in experiment [8], in experiment [14] and in [16] was “inactive” in each case. The result in experiment [15] and in experiment [11] was inactive. In addition, the max response was determined as 6.03% in [10] (setting [17]) and 15.8% in experiment [10] (setting [18]).

In the case of `Cc1noc(C)c1-c1nc(NCc2cccnc2)c2ccccc2n1`, the Potency in experiment [1] is > 11.4 µM (inactive); in experiment [5] it was > 46 µM (inactive); in [6] it was > 46 µM (inactive). Besides, the activity change, negative = inhibition in [2] was 2.83% (inactive); in experiment [3], -10.7% (inactive); in experiment [10], 11.8% (inactive). For the same compound, in experiment [4], the activity, negative = inhibition was -14.2% (inactive). Besides, the Potency result in [7] and in [14] was “inactive” throughout. Also, the compound was called inactive in experiment [15] and in [11]. Further, the max response in experiment [10] (setting [17]) turned out to be 12.2%; in [10] (setting [18]), 21%.

Regarding `Cc1nc2cnc(N3CCNCC3)nc2n(C2CC2)c1=O`, the figures for the Potency in experiment [1], in experiment [5] and in experiment [6] were > 11.4 µM (inactive), > 9.22 µM (inactive) and > 46 µM (inactive), respectively. Moreover, the activity change, negative = inhibition in experiment [2] was 5.94% (inactive); in [3] it was 3.04% (inactive); in experiment [10] it was 0.607% (inactive). The activity, negative = inhibition in experiment [4] was -7.48% (inactive). The Potency entry in [7] and in [8] was “inactive” in each case. The max response came out at 18.2% in [10] (setting [17]) and 19.1% in [10] (setting [18]). Further, in experiment [11], the result was inactive.

For the compound `Cc1ccccc1-c1nc(NCCN2CCOCC2)c2ccccc2n1`, the Potency was > 11.4 µM (inactive) in experiment [1], > 46 µM (inactive) in experiment [5] and > 46 µM (inactive) in experiment [6]. Besides, the activity change, negative = inhibition in experiment [2] was -10.8% (inactive); in experiment [3], -9.08% (inactive); in [10], 8.15% (inactive). In experiment [4], the activity, negative = inhibition is -0.303% (inactive). Also, the Potency result in [7] and in experiment [8] was “inactive” throughout. Moreover, the call in experiment [15] and in experiment [11] was inactive. In addition, the values for the max response in [10] (setting [17]) and in [10] (setting [18]) were 17.4% and 26.1%, respectively.

The record behind these values is PubChem BioAssay (NCATS).
